In publication PMC13494018:

B1: design_621_7e0052dc-ae49-49a0-b99f-9f3ee649cc2f_216_dldesign_0_cycle1_af2pred (protein)
chain: RMAEVAERIRRTAEEVREGDAETAVRLAAEVLELARREGNEASAHLAANALRAARAGDVERAVVYLEAAAEITALS
B2: design_621_7e0052dc-ae49-49a0-b99f-9f3ee649cc2f_282_dldesign_0_cycle1_af2pred (protein)
chain: ARAKIVEAAKKAAKEAEAATTRGEVLVALAKAAAVFNRVGDAAGAARVSAAIVQATQLDAAEAKKLAVEVLTAIAEEAA
B3: design_620_fbd04095-bef7-46a9-992d-f2cb8915922f_1411_dldesign_0_cycle1_af2pred (protein)
chain: DELTKLAQEAADAAVRAMEAGRYLPLEEANALINEVIKLYQKASEAAVAGKLEEAKKYAKEAKAKAKEIEELAEKRRA
B4: design_620_fbd04095-bef7-46a9-992d-f2cb8915922f_846_dldesign_0_cycle1_af2pred (protein)
chain: AADALAGAKAALNTIKAAETNAKKLDAAGAEAQYKLAKVALESAKVHAAKLGEEGKKIAEEAKKALAATKAVAEAKKAA
B5: design_620_fbd04095-bef7-46a9-992d-f2cb8915922f_1420_dldesign_0_cycle1_af2pred (protein)
chain: KQKYVNAIKANAKNLELIAEGAAQVDPALAKEAKAAAEKAKAKAEEAKKSTAEEAAALRKEVQAALAALSRALIAAAA
B6: design_620_fbd04095-bef7-46a9-992d-f2cb8915922f_868_dldesign_0_cycle1_af2pred (protein)
chain: MEEERREELRRKAEEYIAQAEALAAQTSPSAQLLVSNLARQARRLAEAGDYEGALEVARAALEGAQAMAAQQ
B7: design_620_fbd04095-bef7-46a9-992d-f2cb8915922f_2241_dldesign_0_cycle1_af2pred (protein)
chain: AEKVRELADQMVAIAREAAEKGLSPAEIGAANGQVVDLLEEAYRLAKESGASQEVLDYLNAKNAEANRLLLAAQRA
B8: design_620_fbd04095-bef7-46a9-992d-f2cb8915922f_1950_dldesign_0_cycle1_af2pred (protein)
chain: GVAETLKRNLEAAERILKEGEELFETDPAAGAAKFKSAELLATGVVATAEADPSVPEEILKRAKELAKRAKEALEEAEKKVEELKA
B9: design_620_fbd04095-bef7-46a9-992d-f2cb8915922f_2282_dldesign_0_cycle1_af2pred (protein)
chain: AAAEGQALVKQATAYAEEALRLAREGGDPEEVAAKLNLAATYAIKAMNLPATQAQGAKVMDYLGEVAREVAAIRAARAAA
B10: design_620_fbd04095-bef7-46a9-992d-f2cb8915922f_2199_dldesign_0_cycle1_af2pred (protein)
chain: AEAAAQAARASVAAARAAVKDARRIAENAKTPEQLESAKKVLEVARALAEDAERNAKAAGDEELVKLAEEARKEAEEAEKKVREKAEE
B11: design_620_fbd04095-bef7-46a9-992d-f2cb8915922f_2334_dldesign_0_cycle1_af2pred (protein)
chain: LTEEEQKELIIDTIKGLAESAKQFAKASGDPELAKQAEKVAELAKKAIEVTKKGTLEDGVKALSEVSKATMEVAKAA
B12: design_620_fbd04095-bef7-46a9-992d-f2cb8915922f_2277_dldesign_0_cycle1_af2pred (protein)
chain: GAAAERAALRDAALAEVDALLAAGAAAAAAAASPVAALLDAHRAAAEVIARLRERDPAAGEEVAAEAQARFSALLRQASASVVA
B13: design_621_7e0052dc-ae49-49a0-b99f-9f3ee649cc2f_407_dldesign_0_cycle1_af2pred (protein)
chain: SEAQRLYDAAKTWADIANAAIQQAAADPSTAAVAVAAAKAAVASAKRLAEKAEKLAAKKPEYAPLAKDAKAAVAAAAAAAKAAAA
B14: design_620_fbd04095-bef7-46a9-992d-f2cb8915922f_1968_dldesign_0_cycle1_af2pred (protein)
chain: DAAVQAAVAAGQAAAERARETGERAREAGDEETAARLEALAQSVDILADGAAATKDAHAAATLQTLVRQAEREVEEAERRLEA
B15: design_620_fbd04095-bef7-46a9-992d-f2cb8915922f_1927_dldesign_0_cycle1_af2pred (protein)
chain: AAAQAALEKMKALAEQALAEIKALSQKDQASIDQGIAVLSRTVTELMTAANQYPEVAAQYAQLAVDLLEQSSKYIRAGRARVAAKEAA
B16: design_620_fbd04095-bef7-46a9-992d-f2cb8915922f_2025_dldesign_0_cycle1_af2pred (protein)
chain: GLAEVLRASGLALEAYELAEKLAKENPEEGRKAFQEAARLSLRAAARALAIARAFPEIAEFALRLAQRLVELAAEAAEKARELEA
B17: design_620_fbd04095-bef7-46a9-992d-f2cb8915922f_2436_dldesign_0_cycle1_af2pred (protein)
chain: EAAKEAEKAYKEAKEAAAAALAAADAAADKVPATAVDVLKRTVTANLKQAEKALKAGDAKAVKAQKKQLELLKEGAAAAA
B18: design_621_7e0052dc-ae49-49a0-b99f-9f3ee649cc2f_162_dldesign_0_cycle1_af2pred (protein)
chain: MGELFAALIEAMRLASEAARLAKAGEKEEAKEKLEKALKLVGEVAKATGTTAIYDETAKKAEASSLEEAARAVMSGAAKIISEAAKKA
B19: design_620_fbd04095-bef7-46a9-992d-f2cb8915922f_2412_dldesign_0_cycle1_af2pred (protein)
chain: ADGSRLTEAFRVAAEARRVGEEAGKLLGEEALEEAERAAAELRRLLAAAMRAMAAGTGADEAVNAALDAARAALAEFEERLKEAR
B20: design_621_7e0052dc-ae49-49a0-b99f-9f3ee649cc2f_290_dldesign_0_cycle1_af2pred (protein)
chain: AAAALERAARIALAAAKAMLRTAEATGNAAAAAVAADLAAYAAATARAAGPALAPLAAEAEAVEARARALAA
B21: design_620_fbd04095-bef7-46a9-992d-f2cb8915922f_839_dldesign_0_cycle1_af2pred (protein)
chain: MSWSEKAAEAAIKRLKELAKKAVSEGGKYAELAAAAARNAALLSYAAGPEMAKKAIKVFKEAAKLYPELAPAMEQAIALIESLL
B22: design_620_fbd04095-bef7-46a9-992d-f2cb8915922f_687_dldesign_0_cycle1_af2pred (protein)
chain: ATAAEAAALRDAGVAAANSAAAAAKAGNTTAAGELLTEAVKLAAQLAALGDEAGAAEVRAAIAASSKTIIAAQAA
B23: design_621_7e0052dc-ae49-49a0-b99f-9f3ee649cc2f_121_dldesign_0_cycle1_af2pred (protein)
chain: EEAERKARTAELLKEAIHLGFRGIAVGPEYIKEGAKKLEEAAKLLPEKKPLLEKMAELAKKAAESTPTEALQLTLEMIEIAKEVVE
B24: design_620_fbd04095-bef7-46a9-992d-f2cb8915922f_1750_dldesign_0_cycle1_af2pred (protein)
chain: DPAKELARRVVEANLKQLKKLLEEAGKASTEEGKKLAKEAIEKVEKLKKEALASSAAEATALTVKAIEEASKALREIKKLK
B25: design_621_7e0052dc-ae49-49a0-b99f-9f3ee649cc2f_147_dldesign_0_cycle1_af2pred (protein)
chain: MEAAAEIALKTAKAMTKSAVAAAEAGNLEDARQIAETAKEILEATAKKVSPELAKKLKEAAKKATAEAEAAVKAAAARLAA
B26: design_620_fbd04095-bef7-46a9-992d-f2cb8915922f_814_dldesign_0_cycle1_af2pred (protein)
chain: SALSIAQLAASTQAVMKRAAKEVKGELAKKIKEAAKLAATGEKAKEAAALLKEAAKEAPEELKPLVASAAKHAELLVAAS
B27: design_620_fbd04095-bef7-46a9-992d-f2cb8915922f_1232_dldesign_0_cycle1_af2pred (protein)
chain: SERHQQLVDFMVAAGQVALTNLAGALRTAEIVARTDPAAAVEGAKKIRELAAKTTPEDAAKMNAVADHALAAAA
B28: design_621_7e0052dc-ae49-49a0-b99f-9f3ee649cc2f_375_dldesign_0_cycle1_af2pred (protein)
chain: SQAAQIALNAAKSLAENIKKYAEVMSEEEAKGAIELLYDLAKYAKKEDPELGKKAEKIAEEAKKYVEKVFKEKKEEEEK
B29: design_620_fbd04095-bef7-46a9-992d-f2cb8915922f_1337_dldesign_0_cycle1_af2pred (protein)
chain: ADAATQAAIDANAAQAERALAAARADPAALPYAQAAIRNLELIAAGASPETQARGLARAEALRAALAAARAAA
B30: design_620_fbd04095-bef7-46a9-992d-f2cb8915922f_1742_dldesign_0_cycle1_af2pred (protein)
chain: AAAVATAAAQAFLAQAEKNLAAAKAALKAGDYEAAIKHAQAAIGSAQSAKLAAQSAGDAALAAQADKVIAEAKKVLAEAEKALKEA
B31: design_620_fbd04095-bef7-46a9-992d-f2cb8915922f_1723_dldesign_0_cycle1_af2pred (protein)
chain: SAAAQQAAWQTYVDAAAEMSKLRREALASGDPEVKEKAIEEIKALADKAAANPAAAAAAKLAGENMTAALTES
B32: design_620_fbd04095-bef7-46a9-992d-f2cb8915922f_936_dldesign_0_cycle1_af2pred (protein)
chain: LTPLEKAEAAKAKADKLYEAAQKATKAEAASLYGEAAVEYAKAAAYYLRAGDAAAAAAAQANLKTAVAKSQALVAA
B33: design_620_fbd04095-bef7-46a9-992d-f2cb8915922f_1144_dldesign_0_cycle1_af2pred (protein)
chain: DPARQATINALIKAAAEAAKLGDTALSQAAVEAAVALASAKTQEELDAAQKEADAVLAAAAKRKAAAAAA
B34: design_620_fbd04095-bef7-46a9-992d-f2cb8915922f_790_dldesign_0_cycle1_af2pred (protein)
chain: AKAKELAKKAEKALKAAKEAAKLKPEEAAAKANKELGKVLEAQKKAVEAGAPQEALDKINAVATEIAKIALEAAKAA
B35: design_620_fbd04095-bef7-46a9-992d-f2cb8915922f_946_dldesign_0_cycle1_af2pred (protein)
chain: AAALEAARRVAYGQMVLGKMKADEGLKKAESGEDLEGGIKMAEEGLKLAKEYAEYDPVKGGAAAKEIGAKLKKMKELAKKAK
B36: design_620_fbd04095-bef7-46a9-992d-f2cb8915922f_1150_dldesign_0_cycle1_af2pred (protein)
chain: MRERIEKVEKEAKEAYEATKKAAAAQGEAGKIIAAAADAALKRLEEAAKKAKEALEEGDLESAEKYLKEAEAQLETIKVLKESAE
B37: design_620_fbd04095-bef7-46a9-992d-f2cb8915922f_1739_dldesign_0_cycle1_af2pred (protein)
chain: AEAAELLAQLQAATAAAQAAAAAGDAAAANAHLAQAVELASQIHRVGDAAQRAQANQLLAQASRAAIAANAAAAA
B38: design_620_fbd04095-bef7-46a9-992d-f2cb8915922f_1915_dldesign_0_cycle1_af2pred (protein)
chain: NEDLKKAAELAKKAAQLAPQPEAAEVAAKAAEAAEKAVGPELGNYALALATLPPAARALGMSNLATSLEKLV

target: CD276, Q5ZPR3
Sequence (Q5ZPR3 whole entry): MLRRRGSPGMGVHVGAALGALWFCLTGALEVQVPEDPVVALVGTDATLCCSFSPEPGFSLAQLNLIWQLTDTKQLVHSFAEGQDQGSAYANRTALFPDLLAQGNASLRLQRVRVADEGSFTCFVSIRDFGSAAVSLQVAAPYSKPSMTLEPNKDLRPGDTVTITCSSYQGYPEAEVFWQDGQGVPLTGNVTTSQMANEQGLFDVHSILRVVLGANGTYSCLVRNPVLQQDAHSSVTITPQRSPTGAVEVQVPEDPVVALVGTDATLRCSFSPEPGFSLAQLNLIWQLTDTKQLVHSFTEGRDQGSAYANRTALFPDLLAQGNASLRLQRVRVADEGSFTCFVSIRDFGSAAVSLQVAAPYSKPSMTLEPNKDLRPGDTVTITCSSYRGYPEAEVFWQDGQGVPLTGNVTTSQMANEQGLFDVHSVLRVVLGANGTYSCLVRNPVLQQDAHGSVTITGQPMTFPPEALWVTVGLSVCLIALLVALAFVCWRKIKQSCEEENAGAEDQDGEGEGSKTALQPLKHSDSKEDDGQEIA

Binding in a display sort, inactive:
B1 not found
B2 not found
B3 not found
B4 not found
B5 not found
B6 not found
B7 not found
B8 not found
B9 not found
B10 not found
B11 not found
B12 not found
B13 not found
B14 not found
B15 not found
B16 not found
B17 not found
B18 not found
B19 not found
B20 not found
B21 not found
B22 not found
B23 not found
B24 not found
B25 not found
B26 not found
B27 not found
B28 not found
B29 not found
B30 not found
B31 not found
B32 not found
B33 not found
B34 not found
B35 not found
B36 not found
B37 not found
B38 not found
